Screening results as filed in PubChem BioAssay.
CHRM1 agonist: activates human CHRM1 receptor; CHO-K1 hM1, Fluo-8 calcium fluorescence, agonist mode; 0% DMSO, 100% acetylcholine EC100; activation, % at 3 µM; hit rate 0.33% among 360,000; P11229;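 active = activation above the run's mean compound activation plus 3 SD, cut at about 16% in these data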;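 also: peak over basal fluorescence ratio within a 140 s kinetic read after compound addition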
Target sequence (P11229 whole entry, looked up): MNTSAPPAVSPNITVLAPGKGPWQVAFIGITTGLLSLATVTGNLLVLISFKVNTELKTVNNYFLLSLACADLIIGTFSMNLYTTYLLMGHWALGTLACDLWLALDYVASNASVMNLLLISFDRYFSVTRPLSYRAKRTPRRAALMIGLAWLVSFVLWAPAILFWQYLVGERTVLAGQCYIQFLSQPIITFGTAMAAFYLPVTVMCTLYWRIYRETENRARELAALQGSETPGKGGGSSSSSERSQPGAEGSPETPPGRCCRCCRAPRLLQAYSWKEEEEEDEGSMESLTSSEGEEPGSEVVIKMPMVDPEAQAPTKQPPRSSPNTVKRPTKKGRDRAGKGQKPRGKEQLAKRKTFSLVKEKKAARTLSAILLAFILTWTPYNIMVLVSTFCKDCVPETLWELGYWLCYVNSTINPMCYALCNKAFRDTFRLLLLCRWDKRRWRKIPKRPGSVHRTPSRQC
CHO-K1 Ca antag: nonselective inhibitor or artifact in parental CHO-K1 cells. AID 602250. ATP-induced calcium, Fluo-8 fluorescence. inhibition, % at 3 µM. hit rate 0.6% among 360,000;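 active = inhibition above a per-plate cutoff, the plate's mean sample inhibition plus 3 SD, cut at about 24% in these data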;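 also: 0% = DMSO plus EC80 ATP and 100% = DMSO alone without ATP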
M1 PAM parental: nonselective activator or artifact in parental CHO-K1 calcium assay. activation, % at 3 µM. AID 602247. ATP EC20, Fluo-8 calcium fluorescence; 0% at ATP EC20, 100% at ATP max. hit rate 0.02% among 360,000;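 active = activation above the run cutoff, the mean activation of all test compounds plus 3 SD, cut at about 40% in these data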;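 also: peak over basal fluorescence ratio in a 140 s read after ATP addition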
CHRM1 antagonist: human CHRM1 antagonism; CHO-K1 hM1, Fluo-8 calcium fluorescence, ACh EC80 antagonist; inhibition, % at 3 µM; hit rate 1.3% among 360,000; AID 588852;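 active = percent inhibition above its own plate's cutoff, namely the mean of that plate's compound wells plus 3 SD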;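 also: peak over basal fluorescence ratio during 140 s after agonist addition; 0% = ACh EC80 plus DMSO and 100% = DMSO alone without agonist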
M1 PAM: positive allosteric modulators of human M1 muscarinic receptor. CHO-K1 hM1, Fluo-8 calcium fluorescence, ACh EC20; 0% = ACh EC20, 100% = maximal ACh. activation, % at 3 µM. hit rate 0.088% among 360,000; in the data active = activation above about 19%, passing the limit was not always enough
CHO-K1 Ca ag: M1 agonist counterscreen hit in parental CHO-K1 cells | Fluo-8 calcium fluorescence; scaled to maximal ATP response, vehicle zero | hit rate 0.48% among 360,000 | activation, % at 3 µM; in the data active = activation above about 15%;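 also: untransfected CHO-K1 host cells lacking M1 receptor as counterscreen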
Numbers without * were called inactive; · = no result shown. An excerpt weighted towards active compounds, which were near 2.3% of everything screened.

SMILES	CHRM1 agonist	CHO-K1 Ca antag	M1 PAM parental	CHRM1 antagonist	M1 PAM	CHO-K1 Ca ag
Cc1ccc(Cl)cc1N1CCN(C(=O)CN2C(=O)c3cccc4cccc2c34)CC1	-3	26*	-6	2	1	0
Cc1ccc(S(=O)(=O)CC(=O)N2CC(C)OC(C)C2)cc1 (stereo not drawn)	-2	0	5	-7	5	0
Cc1cc(C(O)c2ncc(-c3cccc4ccccc34)[nH]2)ccc1F (stereo not drawn)	-5	24*	-10	2	-5	0
CCN1/C(=C/C(=O)c2ccco2)Sc2ccccc21	-3	1	10	-11	9	0
Cn1nc(C(F)(F)F)c(-c2ccc(Br)cc2)c1NC(=O)Nc1ccc(F)cc1F	4	20	-21	38*	-9	9
CN(Cc1cccnc1)C(=O)c1cc(COc2ccc3c(c2)CCCC3)on1	0	12	-2	64*	-21	13
O=C(c1cc(-c2ccccc2Cl)on1)N1CCN(C(=O)c2ccco2)CC1	2	-13	15	-44	14	0
O=C(c1cc(COc2ccc(F)cc2Cl)on1)N1CCC(c2ccncc2)CC1	-5	2	4	10	-4	10
COc1ccc(NC(=O)COC(=O)c2c3c(nc4ccccc24)CCCC3)cc1Cl	-4	11	9	22*	-10	3
CN(C)/C=C1\C=C2C(=O)c3ccccc3N2C1=O	141*	41*	-19	34	-17	165*
O=C(Nc1cccc(C(F)(F)F)c1)Oc1ccc(Cl)c2cccnc12	-1	36*	-33	42*	-16	16*
C[C@]12C(=O)N(c3ccc(F)cc3)C(=O)N1[C@H]1c3ccccc3OC[C@@H]1[C@H]2c1ccccc1	1	-28	44*	-15	13	3
CC(C)(C)c1cc(NS(=O)(=O)c2cccs2)no1	-1	11	11	-3	3	0
Cc1ccc(S(=O)(=O)N2CCC(=O)N([C@H](COCc3cccc(C)c3)C(C)C)CC2)cc1	·	-19	5	·	·	2
Cc1ccccc1-c1cc2c(nn1)-c1ccccc1C2=O	3	25*	-7	-23	3	0
CC(=O)Nc1ccc(NC(=O)C2CC(=O)N(c3ccccc3Cl)C2)cc1 (stereo not drawn)	-6	-11	11	4	2	1
O=C(NCc1ccc2c(c1)OCO2)c1nc(Cn2cc([N+](=O)[O-])cn2)no1	1	4	19	1	3	0
O=C(NCCN1CCOCC1)C1CCC(=O)N1Cc1ccccc1Cl (stereo not drawn)	-5	-7	19	-13	7	0
Cc1cc(N2CCCCC2)nc(NCc2ccccc2)n1	21*	13	0	16	-24	20*
CCOc1ccc(-n2c(-c3ccc(Cl)cc3)c[n+]3c2SCC3)cc1	-7	-16	18	50*	-19	1
COc1ccc([C@H]2CC(=O)C=C(c3ccc(CNC(=O)OC(C)(C)C)cc3)C2)cc1	-4	1	-18	34*	-23	9
CC(C)c1ccc2oc(-c3cc(N)ccc3O)nc2c1	-2	24*	-6	9	-5	0
CCO[C@@H]1OC(C(=O)N2CCCCCCC2)=C[C@H](c2ccc3c(c2)OCO3)[C@H]1CCCO	-2	-3	2	-2	9	1
CCCN1CCc2c(sc(NC(=S)NC(=O)c3ccccc3)c2C#N)C1	37*	16	-1	19	-7	46*
COc1ccc(C2=Nn3c(nnc3-c3ccccc3OC)SC2)cc1OCC1CC1	-10	-20	25	-10	6	0
SMILES	CHRM1 agonist	CHO-K1 Ca antag	M1 PAM parental	CHRM1 antagonist	M1 PAM	CHO-K1 Ca ag
Cc1cc(=O)oc2cc(OC(=O)C3CCN(C(=O)c4ccc(F)cc4)CC3)ccc12	-3	5	-19	-3	2	0
CC(C)C[C@H]1CN([C@@H](Cc2ccccc2)CN2CCC[C@@H]2CN2C(=O)C(=O)NC[C@@H]2Cc2ccccc2)C(=O)C(=O)N1CCc1ccccc1	-12	11	-2	-3	8	0
Cc1cnc(NC(=O)C2CC(=O)N(c3cccc(Cl)c3)C2)s1 (stereo not drawn)	-2	6	-7	1	2	1
Cc1[nH]nc2c(=S)[nH]c(=O)[nH]c12	-1	-3	-1	-12	1	0
Cc1ccc(/C=C/c2nc3ccccc3c(=O)n2CCc2ccccc2)cc1	-5	26*	-15	-10	6	0
Cc1nc2nc(C)c(CCC(=O)NC(C)c3ccc4c(c3)OCCO4)c(C)n2n1 (stereo not drawn)	-6	-1	5	68*	-10	1
CCOC(=O)C1CCCN(C2CC(=O)N(c3ccc(C(C)C)cc3)C2=O)C1 (stereo not drawn)	18*	12	-9	7	-8	1
O=C(Nc1nnc(SCc2cccnc2)s1)C1CC(=O)N(c2ccc(F)cc2)C1 (stereo not drawn)	-3	-14	24	-6	7	1
Cc1cccc(N2N=C(C(=O)O)CCC2=O)c1	-1	13	5	3	4	0
CN(C)CCCN(Cc1ccccc1)C(=S)Nc1ccc(F)c(Cl)c1	-7	-6	-10	38*	-21	2
O=C(CCc1ccccn1)N1CCCC(Nc2ccc(F)cc2)C1 (stereo not drawn)	0	1	18	-5	4	1
CSc1cccc(NC(N)=O)c1	-3	1	3	-6	4	0
CC(=O)Nc1ccc(C(=O)COC(=O)C2CCCCC2)c(F)c1	4	-9	2	-3	4	4
CCN(c1ccccc1)S(=O)(=O)c1cc2c3c(c1)CCN3C(=O)CC2	1	2	-10	-8	13	0
CCN(CC)C(=O)CN1C(=O)C2(OCC(C)(C)CO2)c2ccccc21	-2	-24	16	-14	13	1
COc1ccc(-n2nc(C(=O)NCc3ccco3)c3ccccc3c2=O)cc1	-2	-22	13	-6	1	1
O=C(NC1CCCCCCC1)c1cc(COc2ccc3ncccc3c2)on1	-5	29*	2	49*	-18	11
O=C(CCN1C(=O)/C(=C/c2ccccc2F)SC1=S)NCCCN1CCOCC1	-7	5	1	1	1	19*
